Results reported in paper PMC5540273 (PLoS ONE, 2017).

system: MYO3B; details: concentration: 1 μM, replicates: in singlicate; n = 1
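Note: KINOMEscan kinase panel screen.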

Q: With `Cc1cccc(-c2nc(-c3ccc(S(C)(=O)=O)cc3)sc2-c2ccncc2)c1` as the compound, how does the “%Inh” value read?
A: 0%

Q: Which “%Inh” value does the source give for `Nc1nc(-c2ccc3c(N)n[nH]c3c2)cc(N2CCCC2)n1` [GSK2227430] here?
A: 7%

Q: Which “%Inh” value does the source give for `NCC(NC(=O)c1cc(-c2cn[nH]c2)c(-c2ccnc3[nH]ccc23)s1)c1ccccc1.O=C(O)C(F)(F)F.O=C(O)C(F)(F)F` (stereo not drawn) [GSK1325775] here?
A: 0%

Q: For `Cc1c(Cn2c(C)nn3c(=O)cc(N4CCOC(C)C4)nc23)cccc1C(F)(F)F` (stereo not drawn) [GSK2344444], which “%Inh” value is on record?
A: 0%

Q: `O=C(Nc1cccc(-c2nn3ncccc3c2-c2ccnc(Nc3cccc(C(F)(F)F)c3)n2)c1)c1c(F)cccc1F` [GSK299495] was tested. Which “%Inh” value did it give?
A: 4%

Q: For `N#Cc1c(N2CCOCC2)sc(-c2ccn[nH]2)c1-c1ccc(Cl)cc1`, which “%Inh” value is on record?
A: 32%

Q: For `CCc1nc(-c2cccc(C)c2)c(-c2ccnc(NCc3ccccc3)c2)s1`, which “%Inh” value is on record?
A: 0%

Q: `Nc1nccc(-c2c(-c3ccc(F)cc3)ncn2C2CCN(CC(F)(F)F)CC2)n1` [SB-236560] was tested. Which “%Inh” value did it give?
A: 0%

Q: With `CC(=O)Nc1ccc(COc2ccc(Nc3ccnc4cc(-c5ccccn5)ccc34)cc2)cc1.Cl` [GW440148] as the compound, how does the “%Inh” value read?
A: 2%

Q: For `O=C(NCCCN1CCOCC1)c1cccc(Nc2nccc(Nc3ccc(Oc4ccccc4)cc3)n2)c1` [GW663929], which “%Inh” value is on record?
A: 0%

Q: Which “%Inh” value does the source give for `COc1cc2c(cc1OCCN1CCN(C)CC1)ncc1c3ccc(C#N)cc3[nH]c21` here?
A: 0%

Q: For `COc1ccc(Nc2ncc(C#N)c(Nc3ccccc3C(N)=O)n2)cc1N1CCN(C)CC1.Cl` [GSK1558669], which “%Inh” value is on record?
A: 0%
